Our source for the binding signal values is PMC5700166.

Positions count from the first letter of the chain named.

Common to all, as to test: protein-binding microarray (PBM); PBM: ~300 nM protein, 6 mM HEPES pH 7.8, 80 mM KCl, 0.5 mM EDTA, 0.5 mM EGTA, 6% glycerol, 35 ng/ul poly-dIdC, 1% milk, 1 h, room temperature; Ap Aiptasia and Nv Nematostella (sea anemones) / Co Capsaspora / Aq Amphimedon (sponge) / Dm Drosophila / Hu human; RHD is the Rel homology domain; high values mean tight binding
Conditions in all cases: dsDNA, one strand shown

One assay deals with T1, GST-Ap-NF-kB RHD (Exaiptasia pallida (Aiptasia), UniProt A0A913YAJ5 2-422).
T1 sequence: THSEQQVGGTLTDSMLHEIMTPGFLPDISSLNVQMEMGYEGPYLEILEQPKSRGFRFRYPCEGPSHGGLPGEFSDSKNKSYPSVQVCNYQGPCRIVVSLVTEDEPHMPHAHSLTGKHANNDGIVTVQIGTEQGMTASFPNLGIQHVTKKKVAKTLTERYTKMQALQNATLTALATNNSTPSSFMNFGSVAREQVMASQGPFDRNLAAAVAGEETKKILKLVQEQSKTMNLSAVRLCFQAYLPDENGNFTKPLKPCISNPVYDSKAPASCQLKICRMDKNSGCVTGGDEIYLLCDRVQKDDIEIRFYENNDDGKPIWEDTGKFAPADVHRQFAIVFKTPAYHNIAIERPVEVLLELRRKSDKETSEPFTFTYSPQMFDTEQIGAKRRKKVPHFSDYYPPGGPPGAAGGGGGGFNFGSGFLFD

Assay [1] addresses T2, GST-Nv-NF-kB (Cys allele) (Nematostella vectensis, UniProt E5G601 2-411).
T2 sequence: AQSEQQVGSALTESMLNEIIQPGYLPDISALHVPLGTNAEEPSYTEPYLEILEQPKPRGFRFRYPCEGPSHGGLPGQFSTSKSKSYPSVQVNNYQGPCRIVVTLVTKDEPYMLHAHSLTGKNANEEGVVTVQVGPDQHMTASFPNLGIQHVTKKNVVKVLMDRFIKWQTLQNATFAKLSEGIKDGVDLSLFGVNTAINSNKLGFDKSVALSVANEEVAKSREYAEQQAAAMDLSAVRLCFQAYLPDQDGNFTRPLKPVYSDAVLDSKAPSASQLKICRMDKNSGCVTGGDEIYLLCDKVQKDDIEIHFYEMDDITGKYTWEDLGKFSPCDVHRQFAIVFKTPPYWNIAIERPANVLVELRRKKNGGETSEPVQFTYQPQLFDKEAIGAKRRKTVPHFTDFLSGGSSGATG

For assay [2], the target named is T3, GST-Nv-NF-kB (Ser allele) (Nematostella vectensis, UniProt A7UNT2 2-411).
T3 sequence: T2 sequence with Q21R, C66S, S207N, E215Q, V217A, E225K, A268E, D399E

The target of another assay is T4, GST-Co-NF-kB (Capsaspora owczarzaki, UniProt F1ARL5 200-546).
T4 sequence: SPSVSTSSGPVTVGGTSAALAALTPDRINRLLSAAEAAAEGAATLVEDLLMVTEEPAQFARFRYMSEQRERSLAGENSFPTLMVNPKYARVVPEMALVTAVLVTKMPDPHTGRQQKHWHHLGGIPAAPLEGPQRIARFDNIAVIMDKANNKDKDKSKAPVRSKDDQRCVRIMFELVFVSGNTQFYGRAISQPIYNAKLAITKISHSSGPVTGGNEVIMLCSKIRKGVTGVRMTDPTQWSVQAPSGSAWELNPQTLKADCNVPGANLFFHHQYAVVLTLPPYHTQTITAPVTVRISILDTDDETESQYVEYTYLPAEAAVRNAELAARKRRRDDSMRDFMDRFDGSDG

The next assay deals with T5, GST-Dm-Relish (Drosophila melanogaster, UniProt Q94527 99-473).
T5 sequence: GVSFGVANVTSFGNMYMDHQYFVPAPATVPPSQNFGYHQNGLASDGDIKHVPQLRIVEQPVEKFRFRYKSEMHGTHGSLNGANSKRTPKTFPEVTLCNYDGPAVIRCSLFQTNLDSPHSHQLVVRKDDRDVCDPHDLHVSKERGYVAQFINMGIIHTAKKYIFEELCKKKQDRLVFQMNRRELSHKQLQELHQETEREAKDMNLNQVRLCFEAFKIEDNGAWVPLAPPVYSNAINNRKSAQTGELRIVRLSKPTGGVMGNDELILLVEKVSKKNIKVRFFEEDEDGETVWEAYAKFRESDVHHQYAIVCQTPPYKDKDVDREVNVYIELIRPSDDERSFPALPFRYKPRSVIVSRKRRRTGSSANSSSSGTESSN

A further assay addresses T6, GST-Aq-NF-kB (Amphimedon queenslandica, UniProt A9Y5G7 2-389).
T6 sequence: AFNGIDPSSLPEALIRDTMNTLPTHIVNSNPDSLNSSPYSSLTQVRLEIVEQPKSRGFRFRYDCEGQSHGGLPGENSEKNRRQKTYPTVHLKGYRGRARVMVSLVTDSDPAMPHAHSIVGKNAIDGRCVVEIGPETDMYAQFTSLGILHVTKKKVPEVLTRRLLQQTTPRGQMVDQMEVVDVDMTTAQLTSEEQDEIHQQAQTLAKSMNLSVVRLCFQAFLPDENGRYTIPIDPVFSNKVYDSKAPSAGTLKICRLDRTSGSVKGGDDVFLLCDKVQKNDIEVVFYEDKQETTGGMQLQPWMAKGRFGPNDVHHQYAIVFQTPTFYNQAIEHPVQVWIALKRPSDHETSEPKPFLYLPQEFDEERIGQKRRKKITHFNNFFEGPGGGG

The next assay has as its target GST-Hu-p50 (Homo sapiens, UniProt P19838 7-356).

GST-Hu-p50, sequence (P19838 7-356): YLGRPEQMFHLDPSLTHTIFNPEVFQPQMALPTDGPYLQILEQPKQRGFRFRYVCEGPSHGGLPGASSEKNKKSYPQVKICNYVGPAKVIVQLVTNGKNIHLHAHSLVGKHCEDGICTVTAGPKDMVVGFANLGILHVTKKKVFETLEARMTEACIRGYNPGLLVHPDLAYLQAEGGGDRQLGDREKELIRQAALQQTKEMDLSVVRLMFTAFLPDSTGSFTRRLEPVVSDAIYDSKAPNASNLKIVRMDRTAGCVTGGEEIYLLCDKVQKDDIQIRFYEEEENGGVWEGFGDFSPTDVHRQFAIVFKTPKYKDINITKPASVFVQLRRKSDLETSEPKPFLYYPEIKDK

As to “CCGATTAACATCAAATCATTCCCTGATGTTAATCGGGTCTTGATTCGCTTGACGCTGCTG”, the binding signal with GST-Ap-NF-kB RHD came out at 1.6 z-score; in assay [1] it was 3.39 z-score; in assay [2], 3.1 z-score; in the assay with GST-Co-NF-kB, 3.4 z-score; in the assay with GST-Dm-Relish, 1.31 z-score; with GST-Aq-NF-kB, 4.36 z-score. Further, in the assay with GST-Hu-p50, the binding signal amounted to 1.78 z-score.
As for “CCGATTAACATCAGGGGGGTGTATGATGTTAATCGGGTCTTGATTCGCTTGACGCTGCTG”, the binding signal came to 3.69 z-score with GST-Ap-NF-kB RHD; 3.97 z-score in assay [1]; 4.14 z-score in assay [2]; 4.29 z-score with GST-Co-NF-kB; 4.17 z-score in the assay with GST-Dm-Relish; 4.24 z-score with GST-Aq-NF-kB. In the assay with GST-Hu-p50, this sequence returned a binding signal of 3.91 z-score.
Turning to “CCGATTAACATCAGGGAAAATTATGATGTTAATCGGGTCTTGATTCGCTTGACGCTGCTG”, the binding signal with GST-Ap-NF-kB RHD amounted to 5.47 z-score; in assay [1], 7.77 z-score; in assay [2], 8.46 z-score; in the assay with GST-Co-NF-kB, 6.45 z-score; with GST-Dm-Relish, 2.28 z-score; with GST-Aq-NF-kB, 6.77 z-score. Besides, in the assay with GST-Hu-p50, the binding signal worked out at 5.34 z-score.
For the sequence “CCGATTAACATCAACTTTCCCCCTGATGTTAATCGGGTCTTGATTCGCTTGACGCTGCTG”, the binding signal with GST-Ap-NF-kB RHD is 7.6 z-score; in assay [1], 7.45 z-score; in assay [2], 9.1 z-score; in the assay with GST-Co-NF-kB, 9.36 z-score; with GST-Dm-Relish, 3.9 z-score; in the assay with GST-Aq-NF-kB, 6.57 z-score. In the assay with GST-Hu-p50, the binding signal was found to be 6.16 z-score.
With “CCGATTAACATCAGCACTCCCCCTGATGTTAATCGGGTCTTGATTCGCTTGACGCTGCTG”, the binding signal with GST-Ap-NF-kB RHD was 5.42 z-score; in assay [1], 4.35 z-score; in assay [2], 4.91 z-score; in the assay with GST-Co-NF-kB it was 3.89 z-score; in the assay with GST-Dm-Relish it was 2.23 z-score; in the assay with GST-Aq-NF-kB, 3.99 z-score. Further, the binding signal with GST-Hu-p50 worked out at 5.21 z-score.
For “CCGATTAACATCAGGGAATCCCCTGATGTTAATCGGGTCTTGATTCGCTTGACGCTGCTG”, the binding signal came to 14.7 z-score in the assay with GST-Ap-NF-kB RHD; 13.7 z-score in assay [1]; 14.6 z-score in assay [2]; 6.28 z-score with GST-Co-NF-kB; 11 z-score with GST-Dm-Relish; 12.1 z-score in the assay with GST-Aq-NF-kB. In addition, in the assay with GST-Hu-p50, the binding signal was 8.34 z-score.
Take “CCGATTAACATCATATTTCCCCATGATGTTAATCGGGTCTTGATTCGCTTGACGCTGCTG”: the binding signal with GST-Ap-NF-kB RHD came out at 5.95 z-score; in assay [1] it was 7.45 z-score; in assay [2], 10.1 z-score; with GST-Co-NF-kB, 8.62 z-score; with GST-Dm-Relish, 2.89 z-score; in the assay with GST-Aq-NF-kB, 5.08 z-score. In addition, the binding signal in the assay with GST-Hu-p50 amounted to 6.08 z-score.
With “CCGATTAACATCAAACATCCCCTTGATGTTAATCGGGTCTTGATTCGCTTGACGCTGCTG”, the binding signal turned out to be 6.4 z-score in the assay with GST-Ap-NF-kB RHD; 7.13 z-score in assay [1]; 7.29 z-score in assay [2]; 2.37 z-score with GST-Co-NF-kB; 6.75 z-score with GST-Dm-Relish; 6.17 z-score with GST-Aq-NF-kB. This sequence also registered a binding signal with GST-Hu-p50 of 5.4 z-score.
As for “CCGATTAACATCACCGTTTCCCCTGATGTTAATCGGGTCTTGATTCGCTTGACGCTGCTG”, the binding signal with GST-Ap-NF-kB RHD is 6.05 z-score; in assay [1], 6.66 z-score; in assay [2], 9.86 z-score; with GST-Co-NF-kB it was 7.95 z-score; with GST-Dm-Relish it was 2.77 z-score; with GST-Aq-NF-kB, 4.66 z-score. For the same sequence, in the assay with GST-Hu-p50, the binding signal came out at 5.1 z-score.
Turning to “CCGATTAACATCAGGGAATGTTATGATGTTAATCGGGTCTTGATTCGCTTGACGCTGCTG”, the binding signal with GST-Ap-NF-kB RHD stood at 2.55 z-score; in assay [1], 4.38 z-score; in assay [2] it was 3.78 z-score; in the assay with GST-Co-NF-kB it was 2.75 z-score; with GST-Dm-Relish, 1.85 z-score; with GST-Aq-NF-kB it was 5.04 z-score. In the assay with GST-Hu-p50, this sequence gave a binding signal of 3.32 z-score.
For the sequence “CCGATTAACATCAGAAAATTCCCTGATGTTAATCGGGTCTTGATTCGCTTGACGCTGCTG”, the binding signal with GST-Ap-NF-kB RHD came out at 6.03 z-score; in assay [1], 9.51 z-score; in assay [2], 8 z-score; with GST-Co-NF-kB, 4.76 z-score; with GST-Dm-Relish, 7.55 z-score; in the assay with GST-Aq-NF-kB, 7.67 z-score. Further, in the assay with GST-Hu-p50, the binding signal came to 6.47 z-score.
With “CCGATTAACATCAAGGGGGTATCTGATGTTAATCGGGTCTTGATTCGCTTGACGCTGCTG”, the binding signal came to 6.66 z-score with GST-Ap-NF-kB RHD; 4.44 z-score in assay [1]; 4.28 z-score in assay [2]; 3.26 z-score with GST-Co-NF-kB; 3.38 z-score in the assay with GST-Dm-Relish; 4.34 z-score with GST-Aq-NF-kB. Also, the binding signal with GST-Hu-p50 is 4.61 z-score.
